Compound activity: PubChem BioAssay, National Center for Advancing Translational Sciences (NCATS)
BCR signal inh: qHTS Assay to Find Inhibitors of Chronic Active B-Cell Receptor Signaling | ABC-DLBCL IkBa-CBG/CBR reporter, luminescence ratio, 4 h | Potency, µM (titrated, usually from 46.1 µM), inactives show at the top dose activity change, negative = inhibition, most hits filed as inhibitors | hit rate 0.05% among 340,000 | AID 493014, 2011; active = well fitted inhibition curve with a large enough effect in the signal ratio, with a control signal flat, not every such curve was filed as active; inconclusive = small, poorly fitted or top-dose-only effect, or effect the other way, or a change in a side signal; the % refers to the signal ratio;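 also: potency is read from the fitted curve at half-maximal effect; plate controls were basal doxycycline-induced cells for no effect and cells given 10 µM MG132 for full effect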
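Concentration-response series (up to 46 uM) were applied to TMD8 dual-reporter cells for 4 h at 37C with doxycycline. Green/red ratio, after filter-overlap correction, defined %Activity; red signal alone was normalised to basal cells and zero luminescence.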
MCF10A rereplic: A quantitative high throughput screen for small molecules that induce DNA re-replication in MCF 10a normal breast cells; AID 624296, 2012; Potency, µM (titrated, usually from 46.1 µM), for the others: top-dose activity, positive = re-replication, hits mostly activators; MCF 10A DNA re-replication, Hoechst nuclear intensity, 48 h; hit rate 2.9% among 350,000; also: potency is read from the fitted curve at half-maximal effect; % of control where 0% means no effect; nearly all actives have a fitted effect of over 50% in size
DT40 TDP1 CPT: qHTS for Inhibitors of human tyrosyl-DNA phosphodiesterase 1 (TDP1): qHTS in cells in presence of CPT; Potency, µM (top dose mostly 46.2 µM), inactives show at the top dose activity change, negative = growth inhibition, usual class: inhibitors; chicken DT40 Tdp1-/-;hTDP1 cells + 20 nM CPT, ATP luminescence, 48 h; hit rate 12% among 420,000; also: potency is read from the fitted curve at half-maximal effect; % is scaled to controls: 0 for no effect and ±100 for the full control effect; nearly all actives have a fitted effect of over 55% in size
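Chicken DT40 Tdp1-/- cells complemented with human TDP1, 400 cells/well, exposed to compounds plus 20 nM camptothecin for at least 48 h at 37 C; viability read as ATP content by CellTiter-Glo luminescence.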
TDP1 cell noCPT: qHTS for Inhibitors of human tyrosyl-DNA phosphodiesterase 1 (TDP1): qHTS in cells in absence of CPT; DT40 Tdp1-/- hTDP1 cells, no CPT, ATP luminescence, 48 h; Potency, µM (highest dose often 46.2 µM), for inactives: top-dose activity change, negative = growth inhibition, actives largely listed as inhibitors; hit rate 15% among 420,000; AID 686978, 2013; also: potency is read from the fitted curve at half-maximal effect; % is scaled to controls: 0 for no effect and ±100 for the full control effect; nearly all actives have a fitted effect of over 55% in size
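Compound effects on proliferation are scored in DT40 Tdp1-/-;hTDP1 cells in the absence of CPT. ATP levels (CellTiter-Glo luminescence) are recorded after a ≥48 hr, 37 °C incubation.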
IL1B secr inh: qHTS for Inhibitors of Inflammasome Signaling: IL-1-beta AlphaLISA Primary Screen; activity change, % at 57.5 µM; AID 743279, 2014; hit rate 4.7% among 360,000; THP-1 LPS/ATP IL-1B secretion, AlphaLISA, 16 h; hits give low values; in the data active = activity change below about -50%; inconclusive = mostly about -30% to -49%; also: % is scaled to controls: 0 for no effect and ±100 for the full control effect
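THP-1 cells pretreated 1 hr with compounds (up to 57.5 uM final), then stimulated with LPS (250 ng/mL final) plus ATP (1.25 mM final); secreted IL-1B measured by AlphaLISA after 16 hr, decreased signal indicating inhibition.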
SW480 rereplic: A quantitative high throughput screen for small molecules that induce DNA re-replication in SW480 colon adenocarcinoma cells. AID 624297, 2012. Potency, µM (highest dose often 46.1 µM), inactives show top-dose re-replication activation, hits mostly activators. SW480 DNA re-replication, Hoechst DNA content imaging, 48 h. hit rate 1.8% among 340,000; also: potency is read from the fitted curve at half-maximal effect; % of control where 0% means no effect; nearly all actives have a fitted effect of over 55% in size
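SW480 cells exposed to compounds for 48 hr at 37 C, 5% CO2, then Hoechst-stained 40 min. Nuclear DNA content imaged by fluorescence scanning (405 nm excitation, 500-530 nm emission); re-replication scored as increased high-intensity nuclei.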
The depositor's hits bear a star; ? = inconclusive; / = no result given; [ ] = remark or other dose. Hits are enriched below; roughly 19% of the tested compounds scored in any of these assays. Unless noted, calls follow the shape of the dose curve; as a rule, active = well fitted curve in the direction sought with a large enough effect; inconclusive = small, poorly fitted or top-dose-only effect, or another doubt; inactive = no such curve, though single readings can be large; an effect the other way counts as inactive or inconclusive.

SMILES | BCR signal inh | MCF10A rereplic | DT40 TDP1 CPT | TDP1 cell noCPT | IL1B secr inh | SW480 rereplic
COc1ccc(N2C(=S)N=C(Nc3cccc(C)c3)C23CCCCC3)cc1 | 8% | -3% | 6.5µM* | -26% | -7 | -7%
Cc1ccc(C(=O)CCC(=O)Nc2ccccc2F)cc1 | ? | 5% | -15% | 19% | -23 | -2%
CCN(Cc1ccncc1)Cc1cn[nH]c1-c1ccc(OC)cc1F | 16% | 8% | -26% | ? | 12 | -1%
CCCCC(=O)N1CCc2cc(OC)c(OC)cc2C1COc1ccc(C(=O)OCC)cc1 (centres undefined) | 0% | / | ? | 18µM* | / | /
C[C@@H]1CN([C@@H](C)CO)C(=O)CCCn2nncc2CO[C@H]1CN(C)C(=O)c1ccc(N2CCN(C)CC2)cc1 | / | / | -15% | -7% | 1 | /
CC(C)(C)c1nn2cnnc2n(/N=C/c2ccccc2)c1=O | 3% | 0% | -24% | -21% | 10 | -3%
O=C(Nc1cccc2cccnc12)c1csc([C@@H]2O[C@H](CO)[C@H](O)[C@H](O)[C@H]2O)n1 | / | / | -6% | 3% | -6 | /
C#C[C@]1(OC(C)=O)CCC2C3CCC4=CC(=O)CCC4C3CC[C@]21C (some centres undefined) | / | / | 0.21µM* | 16µM* | / | /
CCn1c(COc2ccc(Cl)cc2)nnc1SC1CCc2ccccc2C1=O (centres undefined) | 0% | ? | ? | 21µM* | 17 | 2%
Cc1cc(C)c(NC(=O)c2cn3c4c(c(N5CCN(C)CC5)c(F)cc4c2=O)OCC3C)c(C)c1 (centres undefined) | ? | -5% | 18µM* | ? | -7 | -1%
CC(C)C(=O)Nc1ncc(C(F)(F)F)cc1Cl | 1% | 1% | -9% | -4% | 41 | -4%
COCCN1C(=O)CCC1(C)C(=O)Nc1c(C)cccc1C (centres undefined) | / | / | -8% | 11% | -9 | /
Cc1cccn2c(CNCC3(c4ccccc4)CCCC3)c(C(=O)N3CCOCC3)nc12 | ? | 34% | 13µM* | 10µM* | -6 | 0%
CC1(C(=O)NS(=O)(=O)c2cccc(F)c2)CCN1C(=O)c1ccccc1 (centres undefined) | / | / | -7% | -1% | 22 | /
CC1=NN2C(=N)/C(=C\c3cc(C)n(-c4ccccc4)c3C)C(=O)N=C2S1 | 15% | -12% | -12% | -7% | 26 | 1%
CC(=O)c1ccc(C(C)(C)c2ccc(C(C)=O)s2)s1 | -10% | 14% | ? | 23µM* | -9 | -7%
CS(=O)(=O)c1ccc(Nc2nc(C(N)Cc3ccc(Cl)cc3)cs2)cc1 (centres undefined) | / | / | 12µM* | 16µM* | ? | /
CCc1ccc(C(=O)Nc2ccc(OC)c(S(=O)(=O)N3CCOCC3)c2)cc1 | 2% | 16% | 7% | -4% | -18 | -1%
CC(=O)c1ccc(N2CCN(S(=O)(=O)c3ccc4[nH]c5c(c4c3)CCCC5)CC2)cc1 | / | / | ? | 26µM* | / | /
CCOc1ccc(NC(=O)Nc2cc(-c3ccccc3)sc2C(=O)OC)cc1 | 15% | 5% | ? | ? | -18 | 10%
CCN(CC)S(=O)(=O)c1ccc2c(c1)c(=O)c(C(=O)NCCc1ccccc1)cn2C | 3% | 3% | ? | ? | -26 | -4%
O=C(O)COc1ccc(C(NC(=O)c2c(F)cccc2F)NC(=O)c2c(F)cccc2F)cc1 | 0% | -2% | -6% | -20% | 14 | -11%
CN(CC1COCCO1)C(=O)c1cnn(-c2ncc3c(n2)-c2ccccc2CC3)c1C1CC1 (centres undefined) | / | / | ? | -28% | / | /
CCN(CC)C(=O)c1nc(-c2cccc3ccccc23)no1 | / | / | ? | 16µM* | -1 | /
Oc1[nH]c2ccc(Br)cc2c1N=NC(=S)NCC1CCCO1 (centres undefined) | ? | -6% | ? | ? | -5 | 14%
SMILES | BCR signal inh | MCF10A rereplic | DT40 TDP1 CPT | TDP1 cell noCPT | IL1B secr inh | SW480 rereplic
CCOc1ccccc1NC(=O)CCS(=O)(=O)c1ccc2c(c1)oc(=O)n2C | / | / | -11% | -19% | / | /
COc1ccc(CN(C)C(=O)c2ccccc2Sc2ccccc2C#N)cc1OC | -17% | 6% | 16µM* | ? | ? | -2%
CC(CNC(=O)C1CCN(S(=O)(=O)c2ccc3c(ccn3C)c2)CC1)c1ccccc1 (centres undefined) | / | / | -23% | -4% | / | /
Cc1noc(C)c1CSc1nc2ccccc2c(=O)n1-c1ccc(F)cc1F | -1% | 13µM* | 8.2µM* | 7.3µM* | -12 | ?
N#Cc1ccsc1NC(=O)C1CCN(C(=O)c2ccc(Cl)cc2)CC1 | -3% | 5% | ? | ? | -1 | -8%
CN(Cc1ccccc1)C(=O)c1cccc(NC(=O)Cc2cccc(NC(=O)C3CCN(C(=O)C4CCC4)CC3)c2)c1 | / | ? | ? | ? | -21 | 7%
CCn1c(=O)cc(OCC(=O)N2CCN(C(=O)c3ccco3)CC2)c2ccccc21 | -19% | 3% | ? | -21% | -18 | 2%
O=C(COC(=O)c1cccc(Cl)c1)Nc1cccc(S(=O)(=O)NC2=NCCC2)c1 | -1% | 1% | -11% | 13% | 0 | 8%
CC(C)(C)OC(=O)NCCCCCNC(=O)c1ncn2c1c(=O)[nH]c1ccccc12 | / | / | ? | 21µM* | -21 | /
C=CCn1c(=O)c2c(nc(Br)n2Cc2ccccc2Cl)n(C)c1=O | 8% | -8% | 18µM* | ? | -1 | 1%
CC(/C=N/NC(=O)c1cc(-c2ccncc2)nc2ccccc12)=C\c1ccco1 | ? | ? | 2.6µM* | 3.7µM* | 10 | 0.92µM*
Fc1ccccc1COc1ccc(/C=N/NC(=S)NCc2ccccc2)cc1 | ? | ? | 12µM* | 13µM* | -6 | ?
CCCNC(=O)Nc1nc(C(N)c2ccc(OC)cc2)cs1 (centres undefined) | / | / | -21% | -22% | -6 | /
CN1CCN(C(=S)c2cn(CCOc3ccccc3F)c3ccccc23)CC1 | 1% | ? | ? | 18µM* | -17 | -4%
CN(C)S(=O)(=O)N(CC(=O)NCCSCc1ccccc1Cl)c1ccccc1 | 14% | / | ? | ? | / | /
O=c1/c(=C/c2ccc([N+](=O)[O-])cc2)sc2n1CCCN=2 | ? | 4% | 26µM* | 13µM* | ? | ?
